Compound activity from PubChem.
Rows were chosen to be rich in hits. Some 3.5% of all compounds tested hit in one or more screens of this group.
MITF inh: human MITF inhibition, primary screen | AlphaScreen MITF homodimerization, bead proximity signal | inhibition, % at 2.6 µM | 650,000 tested, 0.91% active; in the data active = inhibition above about 50%
GPR151 activ: human GPR151 activation; Q8TDV0; PathHunter beta-arrestin GPR151 cells, luminescence; activation, % at 11.2 µM; 650,000 tested, 1% active; AID 1508602; in the data active = activation above about 4.9%
Target sequence (Q8TDV0 whole entry, looked up): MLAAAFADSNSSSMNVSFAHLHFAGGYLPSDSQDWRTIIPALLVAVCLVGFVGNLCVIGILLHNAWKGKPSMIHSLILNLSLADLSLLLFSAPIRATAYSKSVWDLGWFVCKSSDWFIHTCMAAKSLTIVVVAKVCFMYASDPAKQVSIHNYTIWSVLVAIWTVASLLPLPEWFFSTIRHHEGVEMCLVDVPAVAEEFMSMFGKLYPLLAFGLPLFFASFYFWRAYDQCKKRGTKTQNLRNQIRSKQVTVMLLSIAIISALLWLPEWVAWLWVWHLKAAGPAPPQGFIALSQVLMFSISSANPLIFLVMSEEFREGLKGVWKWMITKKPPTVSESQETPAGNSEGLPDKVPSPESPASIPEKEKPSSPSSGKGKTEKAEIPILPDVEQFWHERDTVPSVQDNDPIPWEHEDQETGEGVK
FBW7 activator: activators of human E3 ligase FBW7. AlphaScreen FBW7–phospho-cyclin E peptide binding, activator screen. normalized activity (activation), % at 26.1 µM. 650,000 tested, 0.13% active. AID 1259310; in the data active = normalized activity above about 1.9%;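 also: purified mutant Fbw7 with reduced substrate affinity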
TEAD-YAP block: TEAD-YAP interaction inhibition; HEK-TIYL cells, TEAD-Gal4/YAP UAS-luciferase luminescence; 640,000 tested, 1.4% active; inhibition, % at 9.12 µM; in the data active = inhibition above about 32%
Numbers stand for hits; – = inactive.

SMILES	MITF inh	GPR151 activ	FBW7 activator	TEAD-YAP block
CCNC(=O)CC1SC(=Nc2ccc(OC)cc2)N(C)C1=O (configuration not stated)	–	–	–	–
N#Cc1c(/N=C/c2ccc(O)cc2O)sc2c1CCCC2	–	–	–	61.4
Cc1ccc(Nc2nc(-c3cccnc3)cs2)c(C)c1	–	–	–	49
CC(C)c1nc2c(-c3cn[nH]c3)cccc2c(=O)[nH]1	–	–	–	32.0
Oc1c(C(Nc2cccnc2)c2cccs2)ccc2cccnc12 (configuration not stated)	–	–	–	–
COc1cc(/C=C2/C=C(c3ccc(C)cc3)OC2=O)ccc1C	–	–	–	32
O=C(Nc1nc2ccccc2[nH]1)c1ccc(F)cc1	–	–	–	43
O=C1c2cc(Cl)c(Cl)cc2C(=O)N1c1cccc(Oc2ccccc2)c1	–	–	–	–
COc1ccc(OC)c(C2C3=C(COC3=O)Nc3cc4c(cc32)OCO4)c1 (configuration not stated)	–	–	–	54.7
CN1C(=O)c2cccc(N3CCN(C(=O)/C=C/c4cccc(F)c4)CC3)c2C1=O	–	–	–	–
COc1ccc(-c2ncc(C)c(NC3CC3)n2)cc1	–	–	–	–
Cc1cnc(Nc2ccc(N3CCOCC3)cc2)nc1NCc1ccccc1	–	–	–	37
O=C(c1cc(COc2cccc3cnccc23)on1)N1CCCC(CCCO)C1 (configuration not stated)	–	–	–	64.7
COc1ccc(C(=O)N/N=C/c2cc(Cl)cc(Br)c2O)cc1	–	–	–	33.4
CCOC(=O)N1CCN(C(=O)c2c[nH]c3ccc(S(=O)(=O)N(C)c4ccccc4CC)cc3c2=O)CC1	–	–	–	–
CCNc1cc(C)nc(N2CCN(C(=O)c3c(F)cccc3Cl)CC2)n1	–	–	–	–
O=C(CCS(=O)(=O)Cc1ccccc1)NCc1ccccn1	–	–	–	–
O=C(CC(O)(C(F)(F)F)C(F)(F)F)Nc1cc(Cl)ccc1Cl	–	–	–	–
COC(=O)CSC1=C(C#N)C(c2ccc3c(c2)OCO3)CC(=O)N1 (configuration not stated)	–	–	–	–
O=[N+]([O-])c1ccc(N/N=C/c2cccs2)c(S(=O)(=O)N2CCOCC2)c1	–	–	–	–
Cc1ccc(S(=O)(=O)N(C)CC(=O)Nc2cccc(C)c2)cc1	–	–	–	–
CC(=O)Nc1ccc(Nc2ccnc(Nc3ccc4ncccc4c3)n2)cc1	–	–	–	36.6
COc1cc(C(=O)N/N=C(\C)c2ccc(N)cc2)cc(OC)c1OC	–	–	–	49
O=C1CCN(Cc2cccnc2)CCN1Cc1ccc(F)cc1Cl	–	–	–	–
Cc1cc(C)nc(SCC(=O)Nc2ccc(N3CCOCC3)c(Cl)c2)n1	–	–	–	32
SMILES	MITF inh	GPR151 activ	FBW7 activator	TEAD-YAP block
CCOC(=O)c1c(/N=c2\oc3c(OC)cccc3cc2C(=O)Nc2ccc(OC)cc2)sc2c1CCCC2	–	–	–	36
Cc1ccc(C2=N/C(=C\c3ccccc3F)C(=O)O2)cc1C	–	–	–	–
O=C(O)c1cc2c3c(c1)C1C=CCC1C(c1ccccc1)N3CC1CC=CC21 (configuration not stated)	56.4	–	–	–
Clc1cc(Br)ccc1OCCCn1ccnc1	–	–	–	–
O=C(N/N=C\C(Br)=C\c1ccccc1)c1ccccn1	–	–	–	–
CCOC(=O)c1ccc2c(c1)C1C=CCC1C(c1ccc(F)cc1)N2 (configuration not stated)	–	–	–	–
CC1=C(C(=O)Nc2ccccc2)C(c2ccccc2Cl)C(C#N)=C(S)N1 (configuration not stated)	–	–	–	–
CNC(=O)c1ccc2c(c1)N=C(C)c1c(C)ccc(C)c1S2	–	–	–	48
O=C(N/N=C/c1cc(Cl)cc(Br)c1O)c1ccncc1	98.4	–	–	47.1
CC(=O)c1cccc(-c2cnn3c(NCCc4ccccn4)ccnc23)c1	–	–	–	–
COc1cccc(Nc2nnc(SCC(=O)NNC(=O)c3ccccn3)s2)c1	–	–	–	79.3
Cc1noc(C)c1-c1nc(NCCOc2ccccc2)c2ncn(C(C)C)c2n1	–	–	–	–
CC(C)C(CC(=O)NCC1CCCO1)NS(=O)(=O)c1ccc(F)cc1 (configuration not stated)	–	–	–	–
COc1ccc(C(=O)c2sc3nc(-c4ccccc4)cc(-c4ccccc4)c3c2N)cc1	–	–	–	–
O=C(CCc1ccccc1)Nc1cc([N+](=O)[O-])ccc1F	–	–	–	61
O=c1nc(N/N=C/c2ccc(Cl)cc2Cl)cn[nH]1	–	–	–	67
CC1=C(C(=O)OCc2ccco2)C(c2ccccc2OC(C)C)NC(=O)N1 (configuration not stated)	–	–	–	–
CC(C)Cc1nnc(NC(=O)CC(C)(C)C)s1	–	–	2.1	–
CCCNC(=O)Cn1cnc2sc(C(=O)Nc3cc(Cl)c(OC)cc3OC)c(C)c2c1=O	–	–	–	–
CC[n+]1ccc(/C=C2\C=Cc3ccc(C)cc3N2C)cc1	–	–	–	–
C=CCN=C1NN=C(c2cc(C)n(CCOC)c2C)CS1	–	–	–	95
COc1cccc(CN2CCN(Cc3cccc(OC)c3)C(CCO)C2)c1 (configuration not stated)	–	–	–	–
O=C(N/N=C/c1cc2ccccc2cc1O)c1ccncc1	54	–	–	88
COc1cccc(C(=O)/C=C/Nc2ccccc2OC)c1	–	–	–	64.0
O=C(CN(C(=O)c1csnn1)C1CCCC1)NCc1ccc2c(c1)OCO2	–	–	–	–
CCN(CC)c1ccc2cc(-c3nc(C)cs3)c(=O)oc2c1	–	–	3.4	94
CCCCOc1ccccc1/C=C1/C(=O)ON=C1c1ccccc1	68.5	–	–	–
CC(C)N1CCN(c2ncn(-c3ccc(Nc4ncc5ccc(-c6cnn(C)c6)c(Cl)c5n4)cc3)n2)CC1	–	–	–	90
COc1ccc(-c2cncc3ccc(C(=O)N[C@H](C)c4ccccc4)nc23)cc1	–	–	–	61
